# Fh CTSL1 inh – Fasciola hepatica cathepsin L1 inhibitors, primary screen, counter-screen for PFM18AAP inhibitor project, biochemical, QFRET, fluorogenic peptide substrate. 0.49% of 300,000 active. inhibition, % at 5.96 µM. recombinant F. hepatica cathepsin L1, Z-Leu-Arg-MCA fluorescence;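 active means inhibition above the mean of all tested compounds plus 3 SD, set per screening campaign, cut at about 17% in these data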
# PAFAH1B2 inh – PAFAH1B2 enzyme inhibitors, primary screen, biochemical, fluorescence polarization, human; Platelet-activating factor acetylhydrolase IB subunit alpha2 (Homo sapiens), P68402; recombinant PAFAH1B2, FP-rhodamine activity probe; inhibition, % at 3.39 µM; 1.2% of 340,000 active; AID 492953, 2010;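 active means inhibition above the mean of all tested compounds plus 3 SD, cut at about 24% in these data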
# PAFAH2 FP inh – PAFAH2 enzyme inhibitors, primary screen, biochemical, fluorescence polarization, human | Platelet-activating factor acetylhydrolase 2, cytoplasmic (Homo sapiens), Q99487 | recombinant PAFAH2, FP-rhodamine activity probe | inhibition, % at 3.39 µM | 0.99% of 340,000 active;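 active means inhibition above the mean over all tested compounds plus 3 SD, cut at about 30% in these data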;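 further: inhibitors block probe labeling of enzyme so polarization drops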
# PP5 primary – PP5 phosphatase inhibitors, primary screen, biochemical, fluorescence. Serine/threonine-protein phosphatase 5 (Homo sapiens), P53041. purified PP5c, OMFP substrate fluorescence. inhibition, % at 6.7 µM. 0.18% of 320,000 active. AID 1987, 2009;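 active means inhibition above the campaign's mean inhibition across all tested compounds plus 3 SD, cut at about 9.5% in these data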
# pPAFAH FP inh – pPAFAH enzyme inhibitors, primary screen, biochemical, fluorescence polarization, human; recombinant pPAFAH, FP-rhodamine probe fluorescence polarization; inhibition, % at 3.39 µM; 1.5% of 330,000 active;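 active means inhibition above the mean inhibition across the screen plus 3 SD, cut at about 25% in these data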;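 further: inhibitors block binding of the rhodamine activity-based probe so polarization drops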
# Target sequence (Q13093 whole entry, looked up): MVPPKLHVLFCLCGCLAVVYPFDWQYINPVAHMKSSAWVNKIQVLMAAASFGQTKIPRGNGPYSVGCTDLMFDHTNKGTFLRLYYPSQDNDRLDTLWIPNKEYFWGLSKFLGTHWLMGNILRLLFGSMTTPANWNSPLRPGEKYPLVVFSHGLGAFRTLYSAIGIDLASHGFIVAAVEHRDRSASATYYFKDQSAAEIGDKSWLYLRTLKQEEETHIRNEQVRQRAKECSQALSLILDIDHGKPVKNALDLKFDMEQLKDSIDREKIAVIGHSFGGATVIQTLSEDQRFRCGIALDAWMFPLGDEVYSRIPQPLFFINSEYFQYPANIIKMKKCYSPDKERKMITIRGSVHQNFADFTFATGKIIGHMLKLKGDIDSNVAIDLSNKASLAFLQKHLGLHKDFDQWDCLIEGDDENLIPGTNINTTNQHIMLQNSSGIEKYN
# PAFAH1B3 FP inh – PAFAH1B3 enzyme inhibitors, primary screen, biochemical, fluorescence polarization, human; Platelet-activating factor acetylhydrolase IB subunit alpha1 (Homo sapiens), Q15102; recombinant PAFAH1B3, FP-rhodamine probe; inhibition, % at 3.39 µM; 0.28% of 340,000 active;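 active means inhibition above the screen-wide average of all tested compounds plus 3 SD, cut at about 25% in these data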
# Numbers stand for hits; – = inactive; · = no result given. Compounds with a hit are over-represented: about 3% of the library has one in this group of screens.
SMILES,Fh CTSL1 inh,PAFAH1B2 inh,PAFAH2 FP inh,PP5 primary,pPAFAH FP inh,PAFAH1B3 FP inh
O=c1ccn(C2CCCO2)c(=O)[nH]1 (configuration not stated),·,–,–,·,·,–
Cc1nn(-c2ccccc2)c(N2CCCC2)c1/C=C1\N=C(c2ccc(OC(C)C)cc2)OC1=O,74,–,–,–,–,–
O=C(CSc1nc2ccccc2s1)NCc1cc([N+](=O)[O-])ccc1O,–,29,–,–,–,–
Cc1ccc(S(=O)(=O)CCC(=O)NCc2ccccc2Cl)cc1,–,–,–,–,–,–
O=c1c(O)c(-c2ccccc2)oc2cc(O)cc(O)c12,·,–,–,·,–,–
Nc1c(C(=O)NC2CCCC2)c2nc3ccccc3nc2n1N,–,–,–,–,24.7,–
Nc1c(C(=O)c2ccccc2)sc(Nc2ccccc2)c1S(=O)(=O)c1ccccc1,19,–,–,–,–,–
O=S(=O)(NCC(c1cccs1)N1CCc2ccccc2C1)c1ccccc1 (configuration not stated),–,–,–,–,–,–
O=c1cc2c(=O)oc3cc(O)c(O)oc3c2c(O)c1O,·,30,62,·,·,79
CCOc1ccc(S(=O)(=O)NCCC(=O)NCCOc2ccccc2OC)cc1,–,–,–,–,–,–
CC1=C(C(=O)OCc2ccccc2)C(c2ccc(C(C)(C)C)cc2)NC(=O)N1CCCCCC(=O)O (configuration not stated),–,–,–,–,25,–
COc1ccc(CNC(=O)COC(=O)c2ccc(C(=O)c3ccccc3)cc2)cc1,·,–,–,·,31.2,–
CCn1c(CSc2nc3ccccc3[nH]2)nc2cc(C(=O)O)ccc21,–,–,–,–,–,–
O=C(Nc1ccc(-c2csc(Nc3ccccc3)n2)cc1)c1cccc(C(F)(F)F)c1,–,–,–,–,–,–
O=[N+]([O-])c1ccc(O)c(C=Nc2ccc3c(c2)OCCO3)c1,–,–,–,–,–,–
CCN(CCNS(=O)(=O)c1ccc2c(c1)oc(=O)n2C)c1ccccc1,–,–,–,–,–,–
CC(C)n1nc(C(=O)Nc2cccc(S(=O)(=O)N3CCOCC3)c2)c2ccccc2c1=O,·,–,–,–,–,–
Cn1c(=O)n(C)c2cc(N3CCOCC3)c(NC(=O)c3ccc(F)cc3)cc21,–,–,–,–,–,–
O=C(OCCc1cc2ccccc2c(=O)o1)c1ccc(C(F)(F)F)cc1,·,–,–,–,–,–
Cc1nc2oc3c(NCc4ccccc4)ncnc3c2c2c1COC(C)(C)C2,–,–,–,–,26.9,–
COc1ccc(S(=O)(=O)N2CCOCC2)cc1NC(=O)CSc1nnnn1C1CC1,·,–,–,–,–,–
Cc1[nH]nc(-c2ccc(OCc3cnn(-c4ccccc4)c3)cc2O)c1Oc1ccccc1F,–,–,–,–,–,–
Cc1cc(F)ccc1S(=O)(=O)N(CC(=O)N1CCOCC1)CC(=O)N1CCOCC1,·,–,–,·,–,–
COC(=O)CS(=O)(=O)c1nnc([C@H](Cc2ccccc2)NC(=O)OC(C)(C)C)o1,24.0,–,–,–,–,–
N#Cc1ccc(/C=N/NC(=S)Nc2ccc(S(=O)(=O)N3CCOCC3)cc2)cc1,–,–,–,–,–,–
SMILES,Fh CTSL1 inh,PAFAH1B2 inh,PAFAH2 FP inh,PP5 primary,pPAFAH FP inh,PAFAH1B3 FP inh
Cc1cccc2c1ncc1c(=O)n(-c3ccccc3)[nH]c12,–,–,–,–,–,–
Cc1ccc(C2=C(O)C(=O)C(c3ccc(C)cc3)=C(O)C2=O)cc1,·,41,63,·,·,65
Cc1ccc(S(=O)(=O)N2CCC(C(=O)N3CCc4ccccc43)CC2)cc1C,·,–,–,·,·,–
COc1ccc(-c2nc(/C=C3\C(C)=Nc4ccccc43)c(O)o2)cc1,–,–,–,–,–,–
COc1ccc(C(=O)Nc2cc(C(=O)c3ccccc3)c(C)oc2=O)cc1,18,–,–,–,–,–
COc1ccc(CN2CCN(C(=O)C3CCN(C(=O)Nc4ccccc4)CC3)CC2)cc1OC,·,–,–,·,–,–
CN(NS(=O)(=O)c1ccc(Cl)cc1)c1ncc(C(F)(F)F)cc1Cl,–,28,–,–,–,–
CN(C(=O)c1cccc(S(=O)(=O)N2CCOCC2)c1)c1c(N)n(Cc2ccccc2)c(=O)[nH]c1=O,·,–,–,–,–,–
CCNC(=O)C(=O)N/N=C/c1cc([N+](=O)[O-])ccc1O,–,–,–,–,–,–
COc1ccc(N=C2NC(=O)/C(=C/c3ccco3)S2)cc1,–,–,–,–,–,–
O=C(O)/C=C/C(=O)N1N=C(c2ccco2)CC1c1ccco1 (configuration not stated),35,–,–,–,–,–
COc1ccc(CCN=C(N)NS(=O)(=O)c2ccc(F)cc2)cc1,–,–,–,–,–,–
Cc1cc(/C=C2/C(=O)NN(c3ccccc3)C2=O)c(C)n1-c1cccc(O)c1,–,–,–,–,–,–
O=C(CSc1nnc(NC(=O)C2CC(=O)N(c3ccccc3)C2)s1)NCc1ccco1 (configuration not stated),–,–,–,–,–,–
C=C(CCC(=O)c1ccccc1)C(=O)c1ccccc1,41,–,–,–,–,–
CCOc1ccc(NC(=O)CN(C)C(=O)/C=C/c2ccco2)cc1OCC,·,–,–,–,–,–
Cc1ccc(C(=O)C2=C(O)C(=O)N(Cc3ccco3)C2c2cccc(Br)c2)o1 (configuration not stated),18,–,–,–,–,–
CCOC(=O)c1cc(C#N)c(SCC(=O)O)[nH]c1=O,–,–,–,–,32,31
C[C@H](NC(=O)OCc1ccccc1)C(=O)N[C@@H](Cc1c[nH]c2ccccc12)C(=O)O,–,25.5,–,–,–,–
O=C(NCC(c1ccco1)N1CCCCC1)c1ccc(S(=O)(=O)Nc2ccccc2)cc1 (configuration not stated),–,–,–,–,30.4,–
O=C(N/N=C/c1cc([N+](=O)[O-])ccc1O)NC12CC3CC(CC(C3)C1)C2,–,88,–,–,–,–
COc1ccc(/C=N/NC(=O)c2cc3c(OC)ccc(OC)c3[nH]2)cc1O,–,29,–,–,–,–
CC1=Nc2ccccc2/C1=C\c1nc(-c2ccccc2)oc1O,17,–,–,–,–,–
CN(Cc1nc(-c2cnccn2)no1)CC1(c2ccccc2)CC1(C)C (configuration not stated),–,26,–,–,–,–
O=C(CSc1nnc(SCc2ccccc2)s1)N/N=C/C=C\c1ccco1,–,–,–,–,27.6,–
CCCc1cc(=O)n2[nH]c(-c3ccc(Cl)cc3)cc2n1,–,–,–,–,–,–
Cc1ccc2c(c1)[C@H]1[C@H](CO2)[C@H](c2ccccc2)[C@]2(C)C(=O)Nc3cc(F)ccc3C(=O)N12,·,–,–,·,–,–
